Data on one sequence can be found in PMC7862700, “An all-to-all approach to the identification of sequence-specific readers for epigenetic DNA modifications on cytosine”.

Experiment in all cases: DAPPL (digital affinity profiling via proximity ligation, sequencing); 10 mM Tris-HCl pH 7.5, 50 mM NaCl, 1 mM DTT, 4% glycerol, room temperature, 30 min; GST-TFs on glutathione beads, 16-mer random dsDNA library, 0.1% formaldehyde crosslink after washing; high values mean tight binding
Holding throughout (conditions): protein: recombinant; tags: N-terminal GST; dsDNA, one strand shown

One assay concerns the target T1, FLI1 (Homo sapiens, UniProt Q01543 1-452).
T1 sequence: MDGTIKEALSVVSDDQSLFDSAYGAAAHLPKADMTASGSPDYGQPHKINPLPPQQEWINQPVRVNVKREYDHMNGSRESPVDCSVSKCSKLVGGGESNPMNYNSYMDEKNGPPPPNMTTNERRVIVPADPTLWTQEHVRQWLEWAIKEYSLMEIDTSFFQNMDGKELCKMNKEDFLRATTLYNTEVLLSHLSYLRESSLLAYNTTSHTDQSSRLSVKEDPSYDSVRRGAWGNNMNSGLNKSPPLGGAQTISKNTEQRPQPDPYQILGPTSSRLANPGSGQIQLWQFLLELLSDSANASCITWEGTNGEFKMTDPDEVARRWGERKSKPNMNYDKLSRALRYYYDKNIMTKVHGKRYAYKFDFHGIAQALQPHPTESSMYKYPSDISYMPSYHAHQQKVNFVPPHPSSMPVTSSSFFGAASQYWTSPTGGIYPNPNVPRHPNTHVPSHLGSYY
The method, boiled down:
(§1)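 Pools were built from human transcription factors expressed in yeast as GST fusions, captured on glutathione beads and DNA-barcoded, along with a tag-only sample. Incubation with 200 nmole of a 16-mer random double-stranded DNA library lasted 30 min at room temperature in Tris/NaCl/DTT/glycerol buffer, and was followed by washing, 0.1% formaldehyde crosslinking, proximity ligation, PCR amplification and Illumina NextSeq500 sequencing. Binding signal is the quotient of each hexamer's read frequency for a factor and its frequency for the tag-only sample.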

The target of a further assay is T2, ELK1 (Homo sapiens, UniProt P19419 1-428).
T2 sequence: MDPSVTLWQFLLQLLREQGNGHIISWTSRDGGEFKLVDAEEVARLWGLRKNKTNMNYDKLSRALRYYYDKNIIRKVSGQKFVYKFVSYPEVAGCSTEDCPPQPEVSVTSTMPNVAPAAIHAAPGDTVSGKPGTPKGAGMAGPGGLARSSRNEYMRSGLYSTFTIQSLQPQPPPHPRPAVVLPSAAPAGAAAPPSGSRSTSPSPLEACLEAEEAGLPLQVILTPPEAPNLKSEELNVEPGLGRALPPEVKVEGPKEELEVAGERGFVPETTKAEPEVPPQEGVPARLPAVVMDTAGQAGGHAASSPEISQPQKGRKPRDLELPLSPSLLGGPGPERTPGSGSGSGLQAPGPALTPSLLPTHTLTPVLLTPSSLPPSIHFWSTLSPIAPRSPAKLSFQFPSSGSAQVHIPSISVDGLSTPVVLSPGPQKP
The method, boiled down:
as §1

The target in a further assay is T3, GABPA (Homo sapiens, UniProt Q06546 1-454).
T3 sequence: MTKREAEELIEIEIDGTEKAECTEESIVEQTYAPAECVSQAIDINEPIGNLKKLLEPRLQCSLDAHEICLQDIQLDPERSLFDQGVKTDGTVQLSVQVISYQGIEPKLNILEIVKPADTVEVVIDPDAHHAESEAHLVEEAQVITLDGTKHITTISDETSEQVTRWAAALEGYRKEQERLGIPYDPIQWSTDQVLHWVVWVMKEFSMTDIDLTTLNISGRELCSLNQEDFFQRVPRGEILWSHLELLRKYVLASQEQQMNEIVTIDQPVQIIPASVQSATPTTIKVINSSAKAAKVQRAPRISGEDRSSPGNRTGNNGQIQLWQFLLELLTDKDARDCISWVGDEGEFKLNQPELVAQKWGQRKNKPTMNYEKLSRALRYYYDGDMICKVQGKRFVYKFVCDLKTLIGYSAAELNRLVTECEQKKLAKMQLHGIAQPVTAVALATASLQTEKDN
Summed up:
as §1

The target of another assay is T4, ERG (Homo sapiens, UniProt P11308 1-479).
T4 sequence: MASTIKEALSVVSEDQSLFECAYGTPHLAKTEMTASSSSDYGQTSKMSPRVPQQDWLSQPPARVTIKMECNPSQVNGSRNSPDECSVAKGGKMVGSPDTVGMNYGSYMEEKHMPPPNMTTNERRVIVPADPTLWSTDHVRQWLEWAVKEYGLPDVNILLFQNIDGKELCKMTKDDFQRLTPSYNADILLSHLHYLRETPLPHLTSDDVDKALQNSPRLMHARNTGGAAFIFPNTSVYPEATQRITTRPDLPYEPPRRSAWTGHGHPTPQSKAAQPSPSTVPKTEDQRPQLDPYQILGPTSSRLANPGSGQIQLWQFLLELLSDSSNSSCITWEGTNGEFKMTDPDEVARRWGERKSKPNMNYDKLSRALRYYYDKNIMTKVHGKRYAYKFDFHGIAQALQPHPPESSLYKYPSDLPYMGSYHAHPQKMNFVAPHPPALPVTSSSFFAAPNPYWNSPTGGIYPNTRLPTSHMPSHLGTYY
Summed up:
as §1

The target of the next assay is ELF1 (Homo sapiens, UniProt P32519 1-619). The method, boiled down:
as §1

The target in another assay is T5, EHF (Homo sapiens, UniProt Q9NZC4 1-300).
T5 sequence: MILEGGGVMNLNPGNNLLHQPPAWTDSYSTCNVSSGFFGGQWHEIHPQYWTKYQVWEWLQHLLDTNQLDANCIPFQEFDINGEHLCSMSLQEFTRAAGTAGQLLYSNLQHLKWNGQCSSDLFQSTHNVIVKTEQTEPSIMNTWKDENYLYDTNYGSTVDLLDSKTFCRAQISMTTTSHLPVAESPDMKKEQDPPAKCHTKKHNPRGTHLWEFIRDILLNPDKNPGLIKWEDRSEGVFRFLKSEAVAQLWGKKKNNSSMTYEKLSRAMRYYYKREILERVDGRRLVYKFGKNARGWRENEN
The method, boiled down: as §1

For a further assay, the target named is SPI1 (Homo sapiens, UniProt P17947 1-270). Summed up: as §1
The target of another assay is SPIB (Homo sapiens, UniProt Q01892 1-262). The method, boiled down:
as §1

The next assay addresses T6, ELK3 (Homo sapiens, UniProt P41970 1-407).
T6 sequence: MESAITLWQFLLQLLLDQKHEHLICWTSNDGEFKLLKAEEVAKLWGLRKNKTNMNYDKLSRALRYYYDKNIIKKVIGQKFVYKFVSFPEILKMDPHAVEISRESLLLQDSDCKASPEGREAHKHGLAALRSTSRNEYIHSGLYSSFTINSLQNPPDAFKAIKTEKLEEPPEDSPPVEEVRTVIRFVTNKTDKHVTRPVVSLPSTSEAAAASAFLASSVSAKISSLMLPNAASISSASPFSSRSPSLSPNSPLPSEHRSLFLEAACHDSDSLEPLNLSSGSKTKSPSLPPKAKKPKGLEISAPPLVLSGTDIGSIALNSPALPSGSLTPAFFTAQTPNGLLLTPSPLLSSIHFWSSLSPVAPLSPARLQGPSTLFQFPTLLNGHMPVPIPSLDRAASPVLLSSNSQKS
The method, boiled down:
as §1

The target in another assay is T7, FEV (Homo sapiens, UniProt Q99581 1-238).
T7 sequence: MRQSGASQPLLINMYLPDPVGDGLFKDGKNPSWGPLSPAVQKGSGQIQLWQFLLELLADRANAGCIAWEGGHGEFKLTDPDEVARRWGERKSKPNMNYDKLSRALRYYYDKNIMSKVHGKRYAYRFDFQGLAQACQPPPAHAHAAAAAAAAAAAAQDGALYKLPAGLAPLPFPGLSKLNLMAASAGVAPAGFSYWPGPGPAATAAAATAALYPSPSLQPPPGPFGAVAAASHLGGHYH
The method, boiled down: as §1

Another assay concerns the target ETV5 (Homo sapiens, UniProt P41161 1-510). Summed up:
as §1

In a further assay the target is ELF4 (Homo sapiens, UniProt Q99607 1-663). The method, boiled down:
as §1

The next assay deals with ETV1 (Homo sapiens, UniProt P50549 1-477). The method, boiled down: as §1
Chain of ETV1 (P50549 whole entry): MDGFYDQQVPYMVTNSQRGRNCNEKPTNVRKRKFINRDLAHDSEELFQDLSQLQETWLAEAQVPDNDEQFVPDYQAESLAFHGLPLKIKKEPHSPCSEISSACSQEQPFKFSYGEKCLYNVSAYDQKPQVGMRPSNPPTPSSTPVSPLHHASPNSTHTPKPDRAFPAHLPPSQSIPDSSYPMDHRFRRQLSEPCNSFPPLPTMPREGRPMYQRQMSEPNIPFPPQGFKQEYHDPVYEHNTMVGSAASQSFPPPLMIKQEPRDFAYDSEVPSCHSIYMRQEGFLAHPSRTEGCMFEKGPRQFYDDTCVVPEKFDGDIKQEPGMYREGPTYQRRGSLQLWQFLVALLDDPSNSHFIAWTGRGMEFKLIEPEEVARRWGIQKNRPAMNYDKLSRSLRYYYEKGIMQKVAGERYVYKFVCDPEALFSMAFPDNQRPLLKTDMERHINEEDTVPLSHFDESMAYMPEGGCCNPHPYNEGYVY
In a further assay the target is T8, ERF (Homo sapiens, UniProt P50548 1-548).
T8 sequence: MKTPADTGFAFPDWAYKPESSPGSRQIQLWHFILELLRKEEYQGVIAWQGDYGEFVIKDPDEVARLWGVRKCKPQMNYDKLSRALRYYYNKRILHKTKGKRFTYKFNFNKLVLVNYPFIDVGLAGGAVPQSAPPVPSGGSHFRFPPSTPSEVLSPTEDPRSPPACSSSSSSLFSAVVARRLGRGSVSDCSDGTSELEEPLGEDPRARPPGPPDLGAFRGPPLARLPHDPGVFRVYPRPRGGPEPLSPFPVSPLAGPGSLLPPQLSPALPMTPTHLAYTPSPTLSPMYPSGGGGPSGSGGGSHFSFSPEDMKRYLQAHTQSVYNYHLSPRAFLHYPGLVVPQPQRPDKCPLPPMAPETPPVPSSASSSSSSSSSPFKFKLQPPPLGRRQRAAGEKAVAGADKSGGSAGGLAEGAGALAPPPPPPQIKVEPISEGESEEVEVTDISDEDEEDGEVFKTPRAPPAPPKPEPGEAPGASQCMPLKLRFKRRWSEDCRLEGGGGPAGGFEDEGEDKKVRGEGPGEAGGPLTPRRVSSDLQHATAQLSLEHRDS
The method, boiled down:
as §1

The next assay addresses T9, ETV3L (Homo sapiens, UniProt Q6ZN32 1-361).
T9 sequence: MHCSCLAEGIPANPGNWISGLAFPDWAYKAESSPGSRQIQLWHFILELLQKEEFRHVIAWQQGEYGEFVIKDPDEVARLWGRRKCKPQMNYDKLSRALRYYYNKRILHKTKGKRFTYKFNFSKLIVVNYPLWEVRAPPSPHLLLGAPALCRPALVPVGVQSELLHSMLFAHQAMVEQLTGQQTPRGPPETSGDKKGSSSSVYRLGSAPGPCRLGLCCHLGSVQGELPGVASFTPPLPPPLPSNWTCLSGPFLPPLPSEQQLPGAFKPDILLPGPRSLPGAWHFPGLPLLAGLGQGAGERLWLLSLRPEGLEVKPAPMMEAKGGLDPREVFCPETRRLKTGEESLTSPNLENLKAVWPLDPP
Summed up:
as §1

Another assay addresses T10, ETS2 (Homo sapiens, UniProt P15036 1-469).
T10 sequence: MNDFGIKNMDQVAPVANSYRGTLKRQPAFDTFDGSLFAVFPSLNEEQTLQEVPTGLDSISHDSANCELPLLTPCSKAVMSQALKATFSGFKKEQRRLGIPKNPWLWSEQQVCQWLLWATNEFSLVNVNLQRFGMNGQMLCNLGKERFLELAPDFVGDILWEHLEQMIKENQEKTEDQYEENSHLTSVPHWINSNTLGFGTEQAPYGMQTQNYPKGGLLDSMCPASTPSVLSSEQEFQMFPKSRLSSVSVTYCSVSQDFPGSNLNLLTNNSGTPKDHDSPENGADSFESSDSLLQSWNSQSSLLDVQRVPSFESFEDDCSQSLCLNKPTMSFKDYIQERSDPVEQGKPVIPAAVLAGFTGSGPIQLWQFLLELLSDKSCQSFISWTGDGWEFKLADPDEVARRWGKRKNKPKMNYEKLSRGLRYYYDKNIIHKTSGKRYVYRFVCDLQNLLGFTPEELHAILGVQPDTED
Summed up: as §1

Another assay concerns the target T11, ELF5 (Homo sapiens, UniProt Q9UKW6-2 1-255).
T11 sequence: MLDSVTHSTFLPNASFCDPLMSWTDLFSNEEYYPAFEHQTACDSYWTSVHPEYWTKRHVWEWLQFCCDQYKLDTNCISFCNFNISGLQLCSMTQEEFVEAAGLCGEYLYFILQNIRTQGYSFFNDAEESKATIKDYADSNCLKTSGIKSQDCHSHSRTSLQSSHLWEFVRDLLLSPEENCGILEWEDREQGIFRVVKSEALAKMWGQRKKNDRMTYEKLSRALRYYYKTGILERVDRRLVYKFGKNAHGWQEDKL
Summed up:
as §1

The target of another assay is T12, ETV3 (Homo sapiens, UniProt P41162-2 1-143).
T12 sequence: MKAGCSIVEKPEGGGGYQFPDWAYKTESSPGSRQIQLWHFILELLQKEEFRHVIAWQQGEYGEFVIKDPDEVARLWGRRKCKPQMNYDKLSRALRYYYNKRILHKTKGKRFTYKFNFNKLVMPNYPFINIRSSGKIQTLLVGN
The method, boiled down: as §1

The next assay has as its target ETV6 (Homo sapiens, UniProt P41212 1-452). The method, boiled down: as §1

Chain of ETV6 (P41212 whole entry): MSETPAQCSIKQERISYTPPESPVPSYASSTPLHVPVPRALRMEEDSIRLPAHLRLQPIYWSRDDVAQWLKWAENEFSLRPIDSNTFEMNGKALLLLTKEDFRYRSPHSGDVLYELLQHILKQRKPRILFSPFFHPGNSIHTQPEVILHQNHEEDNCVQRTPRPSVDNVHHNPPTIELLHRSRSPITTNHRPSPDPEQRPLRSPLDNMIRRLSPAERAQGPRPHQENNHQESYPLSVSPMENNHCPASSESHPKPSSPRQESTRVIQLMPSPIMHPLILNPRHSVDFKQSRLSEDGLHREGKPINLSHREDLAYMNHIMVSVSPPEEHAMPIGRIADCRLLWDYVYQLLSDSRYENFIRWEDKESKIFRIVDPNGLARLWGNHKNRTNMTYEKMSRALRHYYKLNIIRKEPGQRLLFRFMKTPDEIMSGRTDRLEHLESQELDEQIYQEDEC
Chain of ELF1 (P32519 whole entry): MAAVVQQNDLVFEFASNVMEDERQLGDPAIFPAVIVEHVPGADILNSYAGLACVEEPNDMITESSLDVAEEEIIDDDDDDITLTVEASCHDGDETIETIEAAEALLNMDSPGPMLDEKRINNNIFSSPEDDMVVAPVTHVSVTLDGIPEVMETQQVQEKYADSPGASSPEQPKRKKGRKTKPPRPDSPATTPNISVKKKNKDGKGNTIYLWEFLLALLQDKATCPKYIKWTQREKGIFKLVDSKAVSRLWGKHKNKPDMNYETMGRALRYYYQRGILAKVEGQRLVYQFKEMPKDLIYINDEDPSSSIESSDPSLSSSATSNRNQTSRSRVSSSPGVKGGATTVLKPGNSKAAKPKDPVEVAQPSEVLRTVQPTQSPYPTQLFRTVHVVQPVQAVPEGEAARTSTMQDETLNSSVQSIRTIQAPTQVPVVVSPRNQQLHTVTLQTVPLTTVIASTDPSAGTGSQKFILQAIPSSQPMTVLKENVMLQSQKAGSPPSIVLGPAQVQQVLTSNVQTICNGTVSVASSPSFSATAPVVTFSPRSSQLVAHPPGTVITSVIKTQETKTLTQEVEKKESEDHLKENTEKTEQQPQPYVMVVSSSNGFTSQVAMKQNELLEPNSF
Chain of ELF4 (Q99607 whole entry): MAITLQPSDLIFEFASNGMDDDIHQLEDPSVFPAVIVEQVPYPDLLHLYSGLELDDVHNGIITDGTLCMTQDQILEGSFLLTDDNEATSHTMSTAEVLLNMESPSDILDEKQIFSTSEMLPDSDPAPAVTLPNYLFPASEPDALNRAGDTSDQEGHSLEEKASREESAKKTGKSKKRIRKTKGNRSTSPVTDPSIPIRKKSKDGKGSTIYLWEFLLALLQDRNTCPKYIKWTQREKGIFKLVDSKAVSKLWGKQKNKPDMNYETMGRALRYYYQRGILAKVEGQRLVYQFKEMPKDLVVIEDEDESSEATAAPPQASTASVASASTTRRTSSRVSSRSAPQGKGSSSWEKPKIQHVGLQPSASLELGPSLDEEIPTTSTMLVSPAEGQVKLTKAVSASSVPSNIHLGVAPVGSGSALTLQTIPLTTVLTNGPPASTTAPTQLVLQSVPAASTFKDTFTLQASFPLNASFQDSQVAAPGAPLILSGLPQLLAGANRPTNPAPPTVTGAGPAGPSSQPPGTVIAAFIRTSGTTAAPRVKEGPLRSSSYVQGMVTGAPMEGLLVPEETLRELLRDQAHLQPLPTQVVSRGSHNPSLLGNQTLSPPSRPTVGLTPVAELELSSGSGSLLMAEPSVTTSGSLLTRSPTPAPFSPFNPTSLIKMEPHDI
Chain of ETV5 (P41161 whole entry): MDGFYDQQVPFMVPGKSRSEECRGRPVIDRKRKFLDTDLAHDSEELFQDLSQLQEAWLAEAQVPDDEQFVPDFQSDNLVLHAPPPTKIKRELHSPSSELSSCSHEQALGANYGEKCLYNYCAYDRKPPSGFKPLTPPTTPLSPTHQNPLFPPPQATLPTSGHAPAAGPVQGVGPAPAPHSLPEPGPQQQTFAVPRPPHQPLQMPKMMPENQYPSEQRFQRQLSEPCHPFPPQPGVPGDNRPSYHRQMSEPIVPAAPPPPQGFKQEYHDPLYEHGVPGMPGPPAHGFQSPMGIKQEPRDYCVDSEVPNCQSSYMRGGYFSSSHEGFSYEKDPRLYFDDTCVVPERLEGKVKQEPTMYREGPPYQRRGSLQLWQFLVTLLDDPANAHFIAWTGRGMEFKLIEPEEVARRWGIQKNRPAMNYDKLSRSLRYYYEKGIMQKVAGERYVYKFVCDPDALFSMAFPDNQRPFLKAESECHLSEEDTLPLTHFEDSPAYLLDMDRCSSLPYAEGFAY
Chain of SPIB (Q01892 whole entry): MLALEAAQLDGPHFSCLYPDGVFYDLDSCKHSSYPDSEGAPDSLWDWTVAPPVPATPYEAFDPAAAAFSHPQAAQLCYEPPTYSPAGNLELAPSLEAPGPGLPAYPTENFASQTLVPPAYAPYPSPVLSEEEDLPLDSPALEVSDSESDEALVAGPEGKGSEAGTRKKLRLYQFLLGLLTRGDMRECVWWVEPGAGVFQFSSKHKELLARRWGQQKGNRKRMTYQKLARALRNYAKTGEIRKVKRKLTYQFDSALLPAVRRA

Take GTACCC: the binding signal in the assay with FLI1 was 1.08 fold enrichment (6-mer frequency, TF over GST control); with ELK1, 1.05 fold enrichment (6-mer frequency, TF over GST control); with GABPA, 1.07 fold enrichment (6-mer frequency, TF over GST control); in the assay with ERG, 1.05 fold enrichment (6-mer frequency, TF over GST control); in the assay with ELF1, 1.12 fold enrichment (6-mer frequency, TF over GST control); with EHF, 1.16 fold enrichment (6-mer frequency, TF over GST control). In addition, the binding signal with SPI1 was 1.16 fold enrichment (6-mer frequency, TF over GST control); with SPIB it was 1.07 fold enrichment (6-mer frequency, TF over GST control); in the assay with ELK3, 1.12 fold enrichment (6-mer frequency, TF over GST control); in the assay with FEV it was 1.05 fold enrichment (6-mer frequency, TF over GST control); in the assay with ETV5, 1.17 fold enrichment (6-mer frequency, TF over GST control); in the assay with ELF4, 1.06 fold enrichment (6-mer frequency, TF over GST control). Moreover, the binding signal with ETV1 is 1.11 fold enrichment (6-mer frequency, TF over GST control); with ERF, 1.13 fold enrichment (6-mer frequency, TF over GST control); in the assay with ETV3L it was 1.16 fold enrichment (6-mer frequency, TF over GST control); with ETS2, 1.12 fold enrichment (6-mer frequency, TF over GST control); with ELF5, 1.01 fold enrichment (6-mer frequency, TF over GST control); with ETV3, 1.06 fold enrichment (6-mer frequency, TF over GST control). The binding signal in the assay with ETV6 was 1.13 fold enrichment (6-mer frequency, TF over GST control).
